# Bioassay records as filed in PubChem.
# Rows were chosen to be rich in hits. Some 2.2% of all compounds tested hit in one or more screens of this group.
# APP 5UTR inh – inhibitors of APP translation via 5'UTR reporter, primary screen, APP 5'UTR luciferase, SH-SY5Y cells; SH-SY5Y APP 5'UTR-luciferase reporter, luminescence; inhibition, % at 2 µM; 190,000 compounds, 0.82% hits;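 active = inhibition above a set limit, derived from the sample mean plus 3 SD, cut at about 45% in these data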
# BaF3 parental – parental Ba/F3 cell viability inhibition, counter-screen for JAK2V617F inhibitor project, murine pro-B, CellTiter-Glo luminescence; CellTiter-Glo ATP luminescence; inhibition, % at 5.6 µM; 220,000 compounds, 1.1% hits; AID 1486, 2009;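 active = inhibition above a per-campaign cutoff, the mean inhibition of all tested compounds plus 3 SD, cut at about 27% in these data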
# KLF5 inh – KLF5 expression inhibitors, primary screen, DLD-1 cells, luminescence. DLD-1 KLF5 promoter-luciferase reporter. inhibition, % at 5 µM. 290,000 compounds, 0.23% hits. AID 1700, 2009;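 active = inhibition above a per-plate limit of that plate's mean compound inhibition plus 3 SD, cut at about 60% in these data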;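 note: higher means less KLF5 promoter-driven luciferase light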
# aSyn UTR inh – MLPCN primary screen, SNCA 5' untranslated region; alpha-synuclein 5'UTR reporter, inhibitor activity; inhibition, % (tested at 7.5 µM); 300,000 compounds, 0.82% hits; AID 1813, 2009; in the data active = inhibition above about 60%;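 note: H4 neuroglioblastoma cells stably carrying SNCA 5'UTR luciferase fusion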
# IEC-6 cytotox – cytotoxicity in IEC-6 intestinal epithelial cells, primary screen, cytotoxicity control for KLF5 inhibitor project, cell-based, luminescence; 290,000 compounds, 0.78% hits; inhibition, % at 5 µM; IEC-6 cytotoxicity, luminescence viability; AID 1825, 2009; in the data active = inhibition above about 22%
# Ba/F3 V617F tox – reduced viability of JAK2V617F-dependent Ba/F3 cells, primary screen, JAK2V617F inhibitor project, cell-based, Ba/F3 EpoR-JAK2V617F, luminescence | ATP luminescence | AID 1446, 2008 | 220,000 compounds, 1.1% hits | inhibition, % at 5.6 µM;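 active = inhibition above the campaign mean plus 3 SD over all tested compounds, cut at about 24% in these data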;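 note: cytokine-independent growth of Ba/F3 cells driven by EpoR plus mutant JAK2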
# Hits are given with their value; . = inactive; ? = inconclusive; / = no result shown.
SMILES,APP 5UTR inh,BaF3 parental,KLF5 inh,aSyn UTR inh,IEC-6 cytotox,Ba/F3 V617F tox
Cc1ccc(C[n+]2cccc(-c3ccccc3)c2)c(C)c1,.,69,.,.,.,77
Cc1cc(C(=O)NN=C2CCCC2)c2ccccc2n1,/,/,/,.,/,/
COc1cc(C(=O)Oc2ccc(/C=N/NC(=O)c3ccncc3)cc2)cc(OC)c1OC,/,/,.,.,.,/
COc1cc(C(=O)Nc2nc3ccccc3[nH]2)cc(OC)c1OC,.,.,.,.,.,.
O=C(Nc1ccc(-n2cc(Br)cn2)cc1)c1ccncc1,/,/,.,.,.,/
c1ccc(-c2nnc3n2CCCC3)cc1,.,.,.,.,.,.
Nc1nc(F)nc2c1ncn2[C@@H]1O[C@H](CO)[C@@H](O)[C@H]1O,/,/,/,121.7,/,/
Cn1ccnc1C(=O)Cc1ccc([N+](=O)[O-])cc1,/,/,/,.,/,/
CC(=O)Nc1ccc(Nc2nc(C)c([N+](=O)[O-])c(Nc3ccccc3)n2)cc1,.,.,.,?,.,.
Cc1cc(NC(=O)CSc2nnc(-c3ccc([N+](=O)[O-])cc3)o2)no1,/,/,.,.,.,/
C=CCOc1ccc(C2C(C(=O)c3ccc(C)o3)=C(O)C(=O)N2Cc2cccnc2)cc1 (stereo not given),/,/,.,.,.,/
COc1ccc(NC2=CC(=O)CC(c3ccccc3)C2)c(OC)c1 (stereo not given),.,43,.,.,.,39
CNc1nc2ccccc2n1CC(=O)c1ccccc1,/,/,.,.,.,/
CC(C)C[C@H](NC(=O)c1nc[nH]c1C(=O)N1CCN(C(=O)OC(C)(C)C)CC1)C(=O)OC(C)(C)C,52,.,.,.,.,.
c1ccc(-n2ncc3c(N4CCCCC4)ncnc32)cc1,.,.,.,94,.,.
Cc1cccc(Oc2ccc(NC(=O)c3ccccc3C(=O)O)cc2)c1C,.,.,.,.,.,.
CCOC(=O)c1c(CSc2ccc(CC)cc2)oc2ccc(O)c(CN(C)C)c12,/,/,.,66,.,/
CCOc1ccc(CC(=O)Nc2ccc(NC(=O)c3ccco3)cc2)cc1OCC,.,.,.,66,.,.
Cc1ccc2oc(C(=O)NCc3ccc(S(N)(=O)=O)cc3)cc(=O)c2c1,/,/,.,.,.,/
CCOc1ccccc1CN1CCN(Cc2ccc(C)o2)C(CCO)C1 (stereo not given),.,80,.,.,.,.
Cc1ccnc(NC(=O)c2cccc(S(=O)(=O)N3CCCc4ccccc43)c2)c1,/,/,/,.,/,/
CCN(CC)c1ccc2cc(NC(=O)CCC(=O)O)c(=O)oc2c1,52.1,.,.,120.2,.,.
CC(=O)N1CCN(c2ccccc2NC(=O)c2ccc(C#N)cc2F)CC1,.,90,.,.,.,.
COc1cccc(-c2cccc(NC(=O)C3CCN(CC4CCOC4)CC3)c2)c1 (stereo not given),/,/,.,.,.,/
CC[n+]1c(C)cc(C)n1-c1ccccc1,.,65,.,.,.,63
SMILES,APP 5UTR inh,BaF3 parental,KLF5 inh,aSyn UTR inh,IEC-6 cytotox,Ba/F3 V617F tox
Cc1nn2c(-c3ccccc3)ccnc2c1Br,/,/,.,.,.,/
CCOc1cccc2sc(N(CCCN(C)C)C(=O)c3ccc(S(=O)(=O)N(CC)Cc4ccccc4)cc3)nc12,/,/,.,71,.,/
Cc1ccc(C)c(NC(=O)CCc2nnc3ccc(NCc4ccco4)nn23)c1,/,/,.,.,.,/
COC(=O)c1cccc(NC(=O)/C=C/c2ccc3c(c2)OCO3)c1,.,.,.,102.3,.,.
CC(C)(C)c1ccc(C(=O)Nc2ccc(C(=O)N3CCCC3)cc2)cc1,/,/,.,.,.,/
Cn1nnnc1Sc1ncnc2scc(-c3ccc(F)cc3)c12,.,.,.,.,31,27
CN(c1ccccc1)S(=O)(=O)c1ccc(C(=O)Nc2nnc(C3CC3)o2)cc1,.,.,.,.,.,.
C/C(Cn1ncc(N2CCOCC2)c(Cl)c1=O)=N\O,/,/,.,.,.,/
CCCCCN(C(=O)CCC(=O)OCC(=O)N1CCC(C)CC1)c1c(N)n(CCCC)c(=O)[nH]c1=O,/,/,/,.,/,/
O=C(NCCCN1CCN(c2cccc(Cl)c2)CC1)c1ccc(N2CCCC2=O)cc1,67,.,.,.,.,.
Cc1nn(C)c(C)c1CNC(=O)c1nn2c(c1Cl)NC(c1cccs1)CC2C(F)(F)F (stereo not given),.,32.2,.,.,.,.
O=C(Cn1cnc2ccccc2c1=O)N1CCOCC1,50.5,.,.,.,.,.
CCOC(=O)/C=c1\s/c(=C\c2c(OC)ccc3ccccc23)c(=O)n1CC(=O)NCC1CCCO1 (stereo not given),.,.,.,70.8,.,.
Cc1nnc(-c2ccccc2)c(=O)n1/N=C/c1c(O)ccc2ccccc12,61,.,.,83,.,.
CC1=C(C)/C(=N\OS(=O)(=O)c2ccc(C)cc2)C=CC1=O,90,68,.,/,.,88
C#CCn1cc(/C=N/Nc2nc3ccccc3[nH]2)c2ccccc21,.,.,.,.,31,.
CN1CCN(CCCN(Cc2ccco2)C(=S)Nc2ccc(Cl)cc2)CC1,.,29.0,.,.,.,40.4
Cc1c(NC(=O)COC(=O)/C=C/c2ccc(Cl)cc2)c(=O)n(-c2ccccc2)n1C,.,.,.,.,.,.
Cc1sc(NC(=S)NC(=O)c2ccco2)c(C(N)=O)c1C,.,.,.,.,.,.
O=C(Nc1ccc(F)cc1Cl)C1=COCCO1,/,/,/,.,/,/
Cn1nc(-c2ccc(N3CCCCC3)c(NC(=O)c3ccco3)c2)c2ccccc2c1=O,.,.,.,67,.,.
CC(C(=O)N1CCc2ccccc21)N1CCc2ccccc2C1 (stereo not given),.,41.4,.,.,.,.
Cc1ccc(-c2nc(-c3ccccc3)no2)cc1,.,.,.,?,.,.
Cn1cccc1/C=N\NC(=O)c1cncc(Br)c1,/,.,.,.,.,.
CC1=C(C#N)C(c2cccnc2)C2=C(N1)c1ccccc1C2=O (stereo not given),.,.,.,.,.,.
Cc1cc(C)cc(NC(=S)NCCN(C2CCCCC2)C2CCCC2)c1,.,72.2,.,.,.,.
N#CC1=C(N)Oc2c(ccc3cccnc23)C1c1ccccc1 (stereo not given),/,39,.,.,.,69
O=C(CCNC(=O)c1ccc([N+](=O)[O-])cc1)NCCc1ccccc1,/,/,.,.,.,/
CCN(C(=O)c1ccc(C(C)(C)C)cc1)c1nnc(Cn2nnc3ccccc32)s1,.,55,.,.,.,27
COc1ccc(N/N=C(/N=Nc2nc(C)cc(=O)[nH]2)c2ccccc2)cc1,.,.,.,85,.,.
